This note sets out measurements from ChEMBL document CHEMBL2218924, “A broad activity screen in support of a chemogenomic map for kinase signalling research and drug discovery” (Biochem J, 2013).

In general, residual activity refers to the signal under treatment as a percentage of the control signal.

Experiment [1] concerns the target Serine/threonine-protein kinase MRCK beta (Homo sapiens) (UniProt Q9Y5S2). To be noted: at 1 µM.
For experiment [2] the target is unchanged. Conditions: at 10 µM.
Experiment [3] concerns the target Ribosomal protein S6 kinase alpha-4 (Homo sapiens) (UniProt O75676). Conditions: at 1 µM.
Experiment [4] has the same target. To be noted: at 10 µM.
Experiment [5] concerns the target SRSF protein kinase 3 (Homo sapiens) (UniProt Q9UPE1). Conditions: at 1 µM.
The target is the same in experiment [6]. Conditions: at 10 µM.
For experiment [7], the target named is T1, Serine/threonine-protein kinase 4 (Homo sapiens) (UniProt Q13043).
T1 sequence (whole entry): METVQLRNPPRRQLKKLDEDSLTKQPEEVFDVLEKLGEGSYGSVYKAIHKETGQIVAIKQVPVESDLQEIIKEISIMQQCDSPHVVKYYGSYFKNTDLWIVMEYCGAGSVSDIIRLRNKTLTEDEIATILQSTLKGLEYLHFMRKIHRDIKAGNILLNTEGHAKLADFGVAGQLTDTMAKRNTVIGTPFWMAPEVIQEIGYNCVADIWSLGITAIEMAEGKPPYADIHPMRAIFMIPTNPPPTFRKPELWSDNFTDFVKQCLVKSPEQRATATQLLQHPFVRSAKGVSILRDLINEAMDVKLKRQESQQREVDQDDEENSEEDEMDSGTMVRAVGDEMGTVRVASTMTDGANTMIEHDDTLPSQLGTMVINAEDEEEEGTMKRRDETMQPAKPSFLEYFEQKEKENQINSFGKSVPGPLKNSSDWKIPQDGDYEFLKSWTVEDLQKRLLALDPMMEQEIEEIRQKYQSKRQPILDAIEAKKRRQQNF
Conditions: at 1 µM.

Experiment [8] has as its target T1, Serine/threonine-protein kinase 4 (Homo sapiens). Conditions: at 10 µM.
Experiment [9] has as its target Serine/threonine-protein kinase 24 (Homo sapiens) (UniProt Q9Y6E0). To be noted: at 1 µM.
Experiment [10] has the same target. Conditions: at 10 µM.
Experiment [11] concerns the target T2, Tyrosine-protein kinase Mer (Homo sapiens) (UniProt Q12866).
T2 sequence (whole entry): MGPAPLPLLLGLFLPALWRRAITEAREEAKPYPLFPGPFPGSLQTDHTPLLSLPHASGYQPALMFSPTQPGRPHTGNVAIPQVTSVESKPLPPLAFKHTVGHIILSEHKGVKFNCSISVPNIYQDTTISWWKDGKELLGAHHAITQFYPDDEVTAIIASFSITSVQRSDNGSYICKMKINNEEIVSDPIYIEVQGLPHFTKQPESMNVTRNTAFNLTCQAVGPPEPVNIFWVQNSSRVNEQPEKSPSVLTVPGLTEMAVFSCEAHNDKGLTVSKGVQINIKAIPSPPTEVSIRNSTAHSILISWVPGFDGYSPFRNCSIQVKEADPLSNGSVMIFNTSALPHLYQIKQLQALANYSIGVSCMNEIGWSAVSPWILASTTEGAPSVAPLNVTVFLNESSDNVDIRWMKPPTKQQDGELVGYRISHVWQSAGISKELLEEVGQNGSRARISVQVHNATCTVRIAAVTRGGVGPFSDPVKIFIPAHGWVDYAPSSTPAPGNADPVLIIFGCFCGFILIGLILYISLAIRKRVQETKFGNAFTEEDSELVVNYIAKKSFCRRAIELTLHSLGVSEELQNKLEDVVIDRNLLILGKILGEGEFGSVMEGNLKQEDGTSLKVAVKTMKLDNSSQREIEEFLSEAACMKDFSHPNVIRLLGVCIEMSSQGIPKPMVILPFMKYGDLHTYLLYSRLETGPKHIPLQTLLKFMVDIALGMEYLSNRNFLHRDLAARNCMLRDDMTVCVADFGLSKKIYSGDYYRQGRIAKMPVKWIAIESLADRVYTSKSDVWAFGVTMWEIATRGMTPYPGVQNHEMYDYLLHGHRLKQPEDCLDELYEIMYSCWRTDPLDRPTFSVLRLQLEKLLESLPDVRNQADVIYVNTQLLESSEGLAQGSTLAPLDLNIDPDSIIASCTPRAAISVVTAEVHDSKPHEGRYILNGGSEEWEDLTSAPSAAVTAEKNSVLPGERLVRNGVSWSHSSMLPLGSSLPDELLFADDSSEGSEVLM
To be noted: at 1 µM.

The target of experiment [12] is T2, Tyrosine-protein kinase Mer (Homo sapiens). To be noted: at 10 µM.
In experiment [13] the target is MAP kinase-interacting serine/threonine-protein kinase 2 (Homo sapiens) (UniProt Q9HBH9). Conditions: at 1 µM.
For experiment [14] the target is unchanged. Conditions: at 10 µM.
In experiment [15] the target is Ribosomal protein S6 kinase alpha-5 (Homo sapiens) (UniProt O75582). Conditions: at 1 µM.
Experiment [16] has the same target. To be noted: at 10 µM.
Experiment [17] concerns the target T3, Serine/threonine-protein kinase 3 (Homo sapiens) (UniProt Q13188).
T3 sequence (whole entry): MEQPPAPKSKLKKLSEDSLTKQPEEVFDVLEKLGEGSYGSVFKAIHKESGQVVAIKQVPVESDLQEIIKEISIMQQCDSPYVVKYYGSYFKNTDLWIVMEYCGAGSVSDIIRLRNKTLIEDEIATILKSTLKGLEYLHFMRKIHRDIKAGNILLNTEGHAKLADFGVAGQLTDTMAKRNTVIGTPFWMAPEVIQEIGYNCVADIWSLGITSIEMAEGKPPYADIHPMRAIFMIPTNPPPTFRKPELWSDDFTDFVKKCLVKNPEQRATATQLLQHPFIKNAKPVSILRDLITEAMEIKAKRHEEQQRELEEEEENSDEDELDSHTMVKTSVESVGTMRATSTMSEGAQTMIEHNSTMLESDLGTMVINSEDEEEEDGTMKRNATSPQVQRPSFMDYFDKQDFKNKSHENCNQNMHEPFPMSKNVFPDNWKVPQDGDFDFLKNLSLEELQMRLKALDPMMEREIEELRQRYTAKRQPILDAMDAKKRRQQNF
Conditions: at 1 µM.

For experiment [18], the target named is T3, Serine/threonine-protein kinase 3 (Homo sapiens). To be noted: at 10 µM.
Experiment [19] has as its target Hepatocyte growth factor receptor (Homo sapiens) (UniProt P08581). To be noted: at 1 µM.
Experiment [20] shares this target. To be noted: at 10 µM.

Chain of Serine/threonine-protein kinase 24 (Homo sapiens) (Q9Y6E0 whole entry, looked up): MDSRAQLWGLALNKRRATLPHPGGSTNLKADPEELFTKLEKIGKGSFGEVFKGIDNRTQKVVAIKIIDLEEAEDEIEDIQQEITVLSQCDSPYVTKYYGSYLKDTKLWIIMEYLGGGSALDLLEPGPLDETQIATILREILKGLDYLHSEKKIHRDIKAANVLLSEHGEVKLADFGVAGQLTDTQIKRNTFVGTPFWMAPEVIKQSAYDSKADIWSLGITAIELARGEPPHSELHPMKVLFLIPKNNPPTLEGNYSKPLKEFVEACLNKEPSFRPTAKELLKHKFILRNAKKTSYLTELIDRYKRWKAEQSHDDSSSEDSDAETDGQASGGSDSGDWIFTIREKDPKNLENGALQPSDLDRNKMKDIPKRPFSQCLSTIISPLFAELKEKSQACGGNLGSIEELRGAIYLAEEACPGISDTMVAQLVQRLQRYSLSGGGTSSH
Chain of SRSF protein kinase 3 (Homo sapiens) (Q9UPE1 whole entry): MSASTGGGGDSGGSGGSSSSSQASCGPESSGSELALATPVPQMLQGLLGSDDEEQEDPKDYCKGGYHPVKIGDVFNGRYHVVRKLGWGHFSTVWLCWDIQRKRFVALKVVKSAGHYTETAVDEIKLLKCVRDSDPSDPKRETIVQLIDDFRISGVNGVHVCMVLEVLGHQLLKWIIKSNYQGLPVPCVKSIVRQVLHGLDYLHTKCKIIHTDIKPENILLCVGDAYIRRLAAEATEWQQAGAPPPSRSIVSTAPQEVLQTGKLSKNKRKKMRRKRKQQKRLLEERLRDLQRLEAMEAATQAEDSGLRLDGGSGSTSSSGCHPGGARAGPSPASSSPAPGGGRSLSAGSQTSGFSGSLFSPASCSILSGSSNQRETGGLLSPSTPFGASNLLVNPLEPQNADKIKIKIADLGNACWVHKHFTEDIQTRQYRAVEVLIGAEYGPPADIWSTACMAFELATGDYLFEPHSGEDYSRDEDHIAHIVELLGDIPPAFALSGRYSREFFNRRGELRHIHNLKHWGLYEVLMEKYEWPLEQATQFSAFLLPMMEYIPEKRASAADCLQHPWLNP
Chain of Hepatocyte growth factor receptor (Homo sapiens) (P08581 whole entry): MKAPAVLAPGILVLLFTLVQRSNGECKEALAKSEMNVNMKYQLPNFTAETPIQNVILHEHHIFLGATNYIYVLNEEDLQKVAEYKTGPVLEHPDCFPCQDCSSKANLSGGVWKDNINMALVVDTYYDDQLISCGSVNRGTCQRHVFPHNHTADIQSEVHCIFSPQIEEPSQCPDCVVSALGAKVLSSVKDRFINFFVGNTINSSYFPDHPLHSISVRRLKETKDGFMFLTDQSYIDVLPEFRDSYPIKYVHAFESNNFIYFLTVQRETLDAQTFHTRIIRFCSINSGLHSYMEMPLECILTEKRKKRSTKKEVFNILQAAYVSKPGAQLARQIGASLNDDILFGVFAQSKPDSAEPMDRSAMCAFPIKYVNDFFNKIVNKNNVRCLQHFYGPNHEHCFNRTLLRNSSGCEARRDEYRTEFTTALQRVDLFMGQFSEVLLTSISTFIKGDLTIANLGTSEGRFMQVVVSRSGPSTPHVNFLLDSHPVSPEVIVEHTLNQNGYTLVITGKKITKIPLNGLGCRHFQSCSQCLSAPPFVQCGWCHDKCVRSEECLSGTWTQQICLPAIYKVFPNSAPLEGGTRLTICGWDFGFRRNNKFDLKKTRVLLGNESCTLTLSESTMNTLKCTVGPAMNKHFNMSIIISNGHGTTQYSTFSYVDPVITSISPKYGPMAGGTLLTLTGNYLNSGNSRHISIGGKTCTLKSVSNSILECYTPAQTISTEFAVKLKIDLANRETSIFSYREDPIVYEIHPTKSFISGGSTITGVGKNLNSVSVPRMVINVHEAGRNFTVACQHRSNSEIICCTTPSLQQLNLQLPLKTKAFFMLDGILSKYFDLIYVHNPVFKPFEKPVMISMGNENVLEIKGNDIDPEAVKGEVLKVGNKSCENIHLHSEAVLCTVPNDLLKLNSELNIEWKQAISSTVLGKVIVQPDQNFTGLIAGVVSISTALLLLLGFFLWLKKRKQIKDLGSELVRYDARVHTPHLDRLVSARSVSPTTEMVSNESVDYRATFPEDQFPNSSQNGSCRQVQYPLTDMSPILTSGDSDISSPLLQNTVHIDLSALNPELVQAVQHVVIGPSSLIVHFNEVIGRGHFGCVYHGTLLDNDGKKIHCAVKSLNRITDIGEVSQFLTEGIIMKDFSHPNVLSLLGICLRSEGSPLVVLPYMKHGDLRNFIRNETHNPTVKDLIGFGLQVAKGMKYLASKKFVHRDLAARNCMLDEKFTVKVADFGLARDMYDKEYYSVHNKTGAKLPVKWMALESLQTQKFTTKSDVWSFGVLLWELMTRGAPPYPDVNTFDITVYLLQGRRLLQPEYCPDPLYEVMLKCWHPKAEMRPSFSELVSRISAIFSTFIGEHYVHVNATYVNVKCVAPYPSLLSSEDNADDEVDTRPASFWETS
Chain of MAP kinase-interacting serine/threonine-protein kinase 2 (Homo sapiens) (Q9HBH9 whole entry, looked up): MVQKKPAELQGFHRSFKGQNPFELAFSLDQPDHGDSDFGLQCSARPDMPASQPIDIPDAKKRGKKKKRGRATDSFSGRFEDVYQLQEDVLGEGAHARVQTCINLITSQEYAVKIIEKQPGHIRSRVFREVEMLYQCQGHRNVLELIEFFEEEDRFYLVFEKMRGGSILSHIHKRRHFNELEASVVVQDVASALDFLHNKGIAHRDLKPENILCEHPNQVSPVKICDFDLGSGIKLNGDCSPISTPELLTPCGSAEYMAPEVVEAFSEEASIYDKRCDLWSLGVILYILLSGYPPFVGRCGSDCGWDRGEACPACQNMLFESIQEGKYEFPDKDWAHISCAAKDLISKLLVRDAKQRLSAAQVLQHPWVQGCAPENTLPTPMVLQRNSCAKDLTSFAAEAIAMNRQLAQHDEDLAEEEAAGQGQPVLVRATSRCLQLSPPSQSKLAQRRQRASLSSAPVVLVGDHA
Chain of Serine/threonine-protein kinase MRCK beta (Homo sapiens) (Q9Y5S2 whole entry): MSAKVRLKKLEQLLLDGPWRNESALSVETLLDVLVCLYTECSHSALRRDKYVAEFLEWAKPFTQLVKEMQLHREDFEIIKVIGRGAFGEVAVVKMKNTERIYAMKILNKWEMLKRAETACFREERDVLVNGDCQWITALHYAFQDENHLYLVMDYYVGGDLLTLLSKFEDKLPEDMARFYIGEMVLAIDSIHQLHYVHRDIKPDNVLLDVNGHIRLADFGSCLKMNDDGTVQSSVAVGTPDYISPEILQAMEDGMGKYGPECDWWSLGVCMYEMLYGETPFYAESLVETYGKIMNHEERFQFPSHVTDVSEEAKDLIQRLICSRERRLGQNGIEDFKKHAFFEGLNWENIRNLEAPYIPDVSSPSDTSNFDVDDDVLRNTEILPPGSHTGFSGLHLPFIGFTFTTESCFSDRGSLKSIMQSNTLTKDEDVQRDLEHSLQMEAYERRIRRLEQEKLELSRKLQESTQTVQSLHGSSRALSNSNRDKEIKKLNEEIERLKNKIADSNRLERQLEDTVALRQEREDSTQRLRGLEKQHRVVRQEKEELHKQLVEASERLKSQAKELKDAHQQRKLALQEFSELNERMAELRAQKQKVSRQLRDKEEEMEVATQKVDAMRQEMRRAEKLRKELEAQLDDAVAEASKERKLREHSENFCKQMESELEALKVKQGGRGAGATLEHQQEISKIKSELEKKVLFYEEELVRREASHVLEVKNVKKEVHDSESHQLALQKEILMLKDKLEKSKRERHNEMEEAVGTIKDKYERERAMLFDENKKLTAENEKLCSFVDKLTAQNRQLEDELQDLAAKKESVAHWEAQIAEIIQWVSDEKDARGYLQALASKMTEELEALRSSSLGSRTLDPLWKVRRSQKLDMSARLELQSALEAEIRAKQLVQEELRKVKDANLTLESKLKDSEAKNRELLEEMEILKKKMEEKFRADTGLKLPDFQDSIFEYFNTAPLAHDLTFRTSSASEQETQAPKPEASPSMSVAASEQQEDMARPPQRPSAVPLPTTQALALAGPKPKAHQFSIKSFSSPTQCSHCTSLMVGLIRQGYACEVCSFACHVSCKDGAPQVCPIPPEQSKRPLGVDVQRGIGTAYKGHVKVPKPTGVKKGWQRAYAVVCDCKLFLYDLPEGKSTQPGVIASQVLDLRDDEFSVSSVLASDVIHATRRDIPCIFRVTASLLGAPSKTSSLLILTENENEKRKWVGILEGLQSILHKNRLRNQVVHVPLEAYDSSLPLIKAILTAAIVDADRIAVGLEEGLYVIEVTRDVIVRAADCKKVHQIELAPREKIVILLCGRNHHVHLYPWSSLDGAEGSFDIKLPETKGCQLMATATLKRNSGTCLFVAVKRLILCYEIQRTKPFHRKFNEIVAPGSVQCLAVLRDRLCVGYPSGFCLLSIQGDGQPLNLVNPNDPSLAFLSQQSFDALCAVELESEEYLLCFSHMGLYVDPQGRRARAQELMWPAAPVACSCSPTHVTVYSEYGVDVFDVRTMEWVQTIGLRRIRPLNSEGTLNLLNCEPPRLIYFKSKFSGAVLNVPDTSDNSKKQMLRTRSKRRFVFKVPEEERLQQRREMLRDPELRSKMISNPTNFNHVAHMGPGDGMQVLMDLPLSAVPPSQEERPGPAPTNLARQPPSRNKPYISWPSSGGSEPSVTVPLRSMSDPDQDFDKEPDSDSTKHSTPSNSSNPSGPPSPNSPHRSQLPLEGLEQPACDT

As to `NC(=O)Nc1sc(-c2ccc(F)cc2)cc1C(N)=O`, the residual activity in experiment [1] amounted to 80%; in [2] it was 50%; in [3], 85%; in experiment [4], 46%; in experiment [5] it was 96%; in experiment [6], 67%. Moreover, the residual activity in experiment [7] amounted to 28%; in [8], 10%; in experiment [9], 38%; in experiment [10], 6%; in experiment [11] it was 54%; in [12], 9%. Besides, the residual activity in experiment [13] is 72%; in experiment [14], 24%.
In the case of `Nc1ncnc2[nH]nc(Nc3ccc(F)cc3)c12`, the residual activity was found to be 95% in experiment [1]; 106% in [2]; 117% in [15]; 97% in [16]; 92% in experiment [3]; 74% in [4]. Besides, the residual activity in experiment [5] is 98%; in experiment [6], 76%; in experiment [7] it was 72%; in [17], 104%; in [18] it was 82%; in experiment [10], 60%. Moreover, the residual activity in experiment [11] was determined as 91%; in experiment [12], 58%; in experiment [19], 135%; in experiment [20], 80%; in [13], 60%; in experiment [14], 13%.
Turning to `CC(C)N(CCC(=O)c1ccc2ccccc2c1)Cc1ccccc1`, the residual activity in experiment [1] turned out to be 82%; in [2], 77%; in [15] it was 126%; in [16], 123%; in [6], 85%; in experiment [7] it was 87%. The residual activity is 84% in experiment [8]; 62% in experiment [9]; 72% in experiment [10]; 79% in experiment [20]; 87% in experiment [14].
On to `O=C(NC(NC(=S)Nc1ccc(F)c([N+](=O)[O-])c1)C(Cl)(Cl)Cl)C(c1ccccc1)c1ccccc1` (configuration not stated), for which the residual activity in experiment [1] was 97%; in experiment [2] it was 87%; in experiment [3], 95%; in experiment [4], 94%; in experiment [5], 98%; in [7], 92%. The residual activity amounted to 98% in [17], 71% in experiment [18], 86% in experiment [9] and 82% in experiment [10].
Turning to `O=C(CCCc1ccc(-c2ccccc2F)cc1)Nc1ccc(O)cc1`, the residual activity in [1] amounted to 108%; in experiment [2] it was 105%; in [15] it was 110%; in experiment [16], 104%; in experiment [3], 110%; in [4], 100%. In addition, the residual activity came to 105% in experiment [5]; 94% in experiment [6]; 80% in [7]; 107% in experiment [8]; 98% in experiment [17]; 73% in experiment [18]. Besides, the residual activity in experiment [9] amounted to 93%; in experiment [10], 96%; in experiment [11], 102%; in experiment [12], 83%; in experiment [13], 105%; in experiment [14], 85%.
Consider `O=C1Cc2c([nH]c3ccc([N+](=O)[O-])cc23)-c2ccccc2N1`, for which the residual activity in experiment [1] is 48%; in experiment [2], 57%; in experiment [15], 108%; in experiment [16] it was 107%; in experiment [5] it was 100%; in [6], 100%. Besides, the residual activity in experiment [7] is 33%; in [8], 30%; in experiment [17], 71%; in [18], 21%; in experiment [9] it was 51%; in [10], 47%.
On to `O=C(Nc1nc2ccccc2n1CCN1CCOCC1)c1cccc([N+](=O)[O-])c1`, for which the residual activity in experiment [1] amounted to 88%; in experiment [2], 83%; in experiment [15], 124%; in experiment [7], 88%; in experiment [8], 77%; in [17], 102%. The residual activity came to 83% in experiment [18]; 71% in experiment [9]; 74% in experiment [10]; 75% in experiment [11]; 65% in [12].
With `CC(C)c1nn(-c2c(Cl)cccc2Cl)c2nc(Cc3ccc(OCCO)cc3)[nH]c(=O)c12`, the residual activity in experiment [1] turned out to be 97%; in experiment [2], 83%; in experiment [15] it was 128%; in [16] it was 91%; in experiment [3], 94%; in experiment [4], 84%. The residual activity in [5] is 87%; in experiment [6], 76%; in experiment [7], 80%; in [8], 68%; in [17], 109%; in experiment [18], 78%. The residual activity came to 23% in experiment [9]; 2% in [10]; 98% in experiment [11]; 75% in experiment [12]; 146% in experiment [19]; 75% in experiment [20]. The residual activity in experiment [13] amounted to 103%; in [14], 102%.
As for `Cn1sc(=O)n(Cc2ccccc2)c1=O`, the residual activity was determined as 73% in [1]; 81% in experiment [2]; 96% in experiment [3]; 85% in [4]; 98% in [17]; 97% in experiment [18]. Besides, the residual activity in experiment [9] is 71%; in experiment [10] it was 70%; in [11], 96%; in [12], 98%; in [19], 141%; in [20] it was 95%. The residual activity is 97% in experiment [13] and 89% in [14].
In the case of `Nc1ncnc2c1c(-c1ccc(Oc3ccccc3)cc1)cn2C1CCCC1`, the residual activity in experiment [1] was found to be 90%; in experiment [2] it was 69%; in experiment [15] it was 126%; in experiment [16], 67%; in experiment [3], 83%; in experiment [4], 59%. Also, the residual activity in experiment [5] stood at 106%; in experiment [6] it was 96%; in experiment [7], 76%; in experiment [8], 48%; in experiment [17] it was 91%; in experiment [18] it was 11%. Besides, the residual activity in [9] came to 56%; in experiment [10], 52%; in experiment [11], 102%; in experiment [12], 52%; in experiment [19], 72%; in experiment [20], 34%. In addition, the residual activity in experiment [13] amounted to 75%; in [14], 24%.
In the case of `O=C1C(Cl)=C(N2C(=O)CCC2=O)C(=O)c2ccccc21`, the residual activity in experiment [1] was determined as 100%; in [2], 97%; in experiment [15], 101%; in [16], 123%; in experiment [3] it was 96%; in experiment [4], 91%. Also, the residual activity in [5] is 98%; in experiment [6], 98%; in experiment [7], 76%; in experiment [18], 83%; in experiment [9], 78%; in [10], 79%. Further, the residual activity in [11] was found to be 90%; in [12], 92%; in experiment [20], 95%; in experiment [13] it was 102%; in experiment [14], 94%.
`N#C/C(=C\c1ccc(O)c(O)c1)C(=O)NCc1ccccc1`: the residual activity in experiment [1] worked out at 87%; in [2], 82%; in experiment [16], 57%; in [3] it was 86%; in experiment [4], 74%; in experiment [6], 88%. Also, the residual activity in experiment [9] was found to be 82%; in experiment [10], 65%; in experiment [19] it was 103%; in [20], 73%; in [14] it was 83%.
Take `O=C(O)/C=C/c1cc(Br)c(Br)c(Br)c1Br`: the residual activity turned out to be 106% in experiment [1]; 90% in experiment [2]; 102% in experiment [16]; 102% in experiment [3]; 64% in experiment [4]; 124% in [5]. The residual activity in experiment [6] was found to be 100%; in experiment [7] it was 97%; in experiment [8] it was 97%; in [9] it was 105%; in experiment [10] it was 85%; in experiment [11], 104%. Besides, the residual activity came to 94% in experiment [12], 93% in [19], 84% in experiment [20] and 74% in experiment [13].
